{"source": "PubChem BioAssay", "note": "Several values for one entry are separate records, joined by “and”; a condition that tells them apart may be missing. Equal values may be shown once. Activity calls are given as the source filed them. No rule for the calls is given here.", "data": [{"test_system": "Aerobactin synthetase IucA (Klebsiella pneumoniae hvKP1)", "assay": "IucA enzyme inhibition, primary screen, biochemical, Spectrum library (AID 1346200);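 also: 100% = wells without compound and 0% = wells lacking enzyme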", "conditions": "malachite green pyrophosphate, A620, at 8 µM, hits give low values", "values": [{"smiles": "CC(=O)O[C@H]1CC[C@@]2(C)C(C[C@@H](OC(C)=O)[C@@]3(C)C4=CC(=O)O[C@@H](c5ccoc5)[C@]4(C)CCC23)C1(C)C", "note": "(some centres undefined)", "activity remaining": "89.5% (inactive)"}, {"smiles": "c1ccc(CC2=NCCN2)cc1", "activity remaining": "118% (inactive)"}, {"smiles": "COc1ccc2cc([C@H](C)C(=O)O)ccc2c1", "activity remaining": "101% (inactive)"}, {"smiles": "COc1c2ccccc2nc2occc12", "activity remaining": "115% (inactive)"}, {"smiles": "COc1ccc(-c2cc(=O)c3c(OC)c(OC)c(OC)c(OC)c3o2)cc1OC", "activity remaining": "122% (inactive)"}, {"smiles": "COc1cc(C)c2c(c1C=O)Oc1c(c(C)c(O)c3c1C(O)OC3=O)OC2=O", "note": "(centres undefined)", "activity remaining": "114% (inactive)"}, {"smiles": "NCCc1ccc(O)c(O)c1", "activity remaining": "103% (inactive) and 107% (inactive)"}, {"smiles": "C[C@]12CCC3C(CC[C@H]4C[C@H](OS(=O)(=O)O)CC[C@]34C)C1CCC2=O", "note": "(some centres undefined)", "activity remaining": "102% (inactive)"}, {"smiles": "COc1ccc(-c2oc3cc(OC)c(OC)c(OC)c3c(=O)c2OC)cc1", "activity remaining": "115% (inactive)"}, {"smiles": "CN(C)CCCC1(c2ccc(F)cc2)OCc2cc(C#N)ccc21", "note": "(centres undefined)", "activity remaining": "102% (inactive)"}, {"smiles": "COc1ccc2c(c1)[C@@]1(C)CCC(=O)C[C@H]1CC2", "activity remaining": "101% (inactive)"}, {"smiles": "COC(=O)[C@@H]1OC(=O)C2OC23[C@@]1(C)CCC1[C@]2(C)C(C[C@H](O)[C@]13C)C(C)(C)[C@H](OC(C)=O)C[C@@H]2OC(C)=O", "note": "(some centres undefined)", "activity remaining": "111% (inactive)"}, {"smiles": "CCN1CCN(c2cc3c(cc2F)c(=O)c(C(=O)O)cn3C2CC2)CC1", "activity remaining": "100% (inactive)"}, {"smiles": "CCOc1ccc(C(=O)c2ccc(O)c(O)c2O)cc1", "activity remaining": "110% (inactive)"}, {"smiles": "CCCc1nc(C(C)(C)O)c(C(=O)OCc2oc(=O)oc2C)n1Cc1ccc(-c2ccccc2-c2nn[nH]n2)cc1", "activity remaining": "121% (inactive)"}, {"smiles": "C[C@H]1c2cccc(O)c2C(O)=C2C(=O)[C@]3(O)C(O)=C(C(N)=O)C(=O)[C@@H](N(C)C)[C@@H]3[C@@H](O)[C@@H]21", "activity remaining": "93.8% (inactive)"}, {"smiles": "C[C@H]1COC2=C1C(=O)C(=O)c1c2ccc2c1CCCC2(C)C", "activity remaining": "106% (inactive)"}, {"smiles": "CCN1CCN(C(=O)NC(C(=O)NC2C(=O)N3C(C(=O)O)=C(CSc4nnnn4C)CSC23)c2ccc(O)cc2)C(=O)C1=O", "note": "(centres undefined)", "activity remaining": "125% (inactive)"}, {"smiles": "COc1cc(OC)c2c(OC)c(-c3ccc4c(c3)OCO4)c(=O)oc2c1", "activity remaining": "95.4% (inactive)"}, {"smiles": "O=C(/C=C/c1ccccc1)c1ccc(O)cc1", "activity remaining": "95.4% (inactive)"}, {"smiles": "CC(C)/C(O)=C1/C(=O)O[C@@H](c2ccoc2)[C@]2(C)C(O)[C@@H](O)[C@@]34OC5(C)OC67CC(C)(C(O)[C@]6(O)[C@@H](O)[C@]3(O5)C12)[C@H](CC(=O)O)[C@]74C", "note": "(some centres undefined)", "activity remaining": "92.7% (inactive)"}, {"smiles": "Nc1c2c(nc3ccccc13)CCCC2", "activity remaining": "118% (inactive)"}, {"smiles": "CC1(C)S[C@@H]2[C@H](NC(=O)COc3ccccc3)C(=O)N2[C@H]1C(=O)O", "activity remaining": "96.2% (inactive)"}, {"smiles": "CC(=O)Nc1nnc(S(N)(=O)=O)s1", "activity remaining": "103% (inactive)"}, {"smiles": "C#C[C@]1(O)CCC2C3CCc4cc(O)ccc4C3CC[C@@]21C", "note": "(some centres undefined)", "activity remaining": "105% (inactive)"}, {"smiles": "CC(=O)N[C@@H](Cc1c[nH]c2ccccc12)C(=O)O", "activity remaining": "110% (inactive)"}, {"smiles": "CN(C)CCCO[C@H]1[C@@H](C(O)CO)OC2OC(C)(C)O[C@@H]21", "note": "(some centres undefined)", "activity remaining": "95% (inactive)"}, {"smiles": "O=C(O)CCCCCCCCCCCCC1C=CCC1", "note": "(centres undefined)", "activity remaining": "118% (inactive)"}, {"smiles": "CC(=O)N[C@@H](CC(C)C)C(=O)O", "activity remaining": "93.2% (inactive)"}, {"smiles": "CCCCCCNC(=O)n1cc(F)c(=O)[nH]c1=O", "activity remaining": "112% (inactive)"}, {"smiles": "CO[C@@H]1[C@@H](OC(N)=O)[C@@H](O)[C@H](Oc2ccc3c(O)c(NC(=O)c4ccc(O)c(CC=C(C)C)c4)c(=O)oc3c2C)OC1(C)C", "activity remaining": "129% (inactive)"}, {"smiles": "Cc1c(NC(C)C)c(=O)n(-c2ccccc2)n1C", "activity remaining": "105% (inactive)"}, {"smiles": "CC1=C(CC(=O)O)c2cc(F)ccc2/C1=C\\c1ccc(S(C)=O)cc1", "note": "(centres undefined)", "activity remaining": "90% (inactive)"}, {"smiles": "C#CCCCCCCCCCCCc1ccco1", "activity remaining": "113% (inactive)"}, {"smiles": "O=C(O)c1cn(C2CC2)c2cc(N3CCNCC3)c(F)cc2c1=O", "activity remaining": "77.6% (inactive)"}, {"smiles": "FC(F)(F)COCC(F)(F)F", "activity remaining": "120% (inactive)"}, {"smiles": "CN[C@@H]1[C@H](O)[C@H](NC)[C@H]2O[C@@]3(O)C(=O)C[C@@H](C)O[C@H]3O[C@@H]2[C@H]1O", "activity remaining": "108% (inactive)"}, {"smiles": "CC(=O)O[C@H]1C(=O)[C@@]2(C)C([C@H](OC(=O)c3ccccc3)[C@]3(O)C[C@H](OC(=O)[C@H](O)[C@@H](NC(=O)c4ccccc4)c4ccccc4)C(C)=C1C3(C)C)[C@]1(OC(C)=O)CO[C@@H]1C[C@@H]2O", "note": "(some centres undefined)", "activity remaining": "90.9% (inactive)"}, {"smiles": "CC(C)NCC(O)c1cc(O)cc(O)c1", "note": "(centres undefined)", "activity remaining": "126% (inactive)"}, {"smiles": "O=C(O)c1cc(=O)c2c(Cl)cc(Cl)cc2[nH]1", "activity remaining": "103% (inactive)"}]}, {"test_system": "Aerobactin synthetase IucA (Klebsiella pneumoniae, hypervirulent)", "assay": "biochemical IucA inhibition screen of LOPAC library by absorbance (AID 1346212);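 also: 100% = no compound wells and 0% = no enzyme wells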", "conditions": "IucA enzyme assay, absorbance (OD) readout; hits give low values;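 tested at 8 µM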", "values": [{"smiles": "COc1ccc2cc([C@H](C)C(=O)O)ccc2c1", "remaining activity": "91.4% (inactive)"}, {"smiles": "NCCc1ccc(O)c(O)c1", "remaining activity": "104% (inactive)"}, {"smiles": "CN(C)CCCC1(c2ccc(F)cc2)OCc2cc(C#N)ccc21", "note": "(centres undefined)", "remaining activity": "124% (inactive)"}, {"smiles": "C[C@H]1c2cccc(O)c2C(O)=C2C(=O)[C@]3(O)C(O)=C(C(N)=O)C(=O)[C@@H](N(C)C)[C@@H]3[C@@H](O)[C@@H]21", "remaining activity": "104% (inactive)"}, {"smiles": "Nc1c2c(nc3ccccc13)CCCC2", "remaining activity": "119% (inactive)"}, {"smiles": "CC(=O)Nc1nnc(S(N)(=O)=O)s1", "remaining activity": "113% (inactive)"}, {"smiles": "CC1=C(CC(=O)O)c2cc(F)ccc2/C1=C\\c1ccc(S(C)=O)cc1", "note": "(centres undefined)", "remaining activity": "119% (inactive)"}, {"smiles": "CC(C)NCC(O)c1cc(O)cc(O)c1", "note": "(centres undefined)", "remaining activity": "118% (inactive)"}, {"smiles": "O=C(O)c1cc(=O)c2c(Cl)cc(Cl)cc2[nH]1", "remaining activity": "110% (inactive)"}]}]}
